Results filed as inconclusive are left out. The source made the active and inactive calls. The calls were made as follows: active = hit-call score of the fitted dose curve at least 0.9, where 1 is the maximum; inconclusive = response in the unintended direction; inactive = score below 0.9.

As a reminder, the AC50 is the concentration at which the activity in the assay is half-maximal.

Sequence of rat Acetylcholinesterase (AChE), Ache (gene 83817) (P37136 whole entry, looked up): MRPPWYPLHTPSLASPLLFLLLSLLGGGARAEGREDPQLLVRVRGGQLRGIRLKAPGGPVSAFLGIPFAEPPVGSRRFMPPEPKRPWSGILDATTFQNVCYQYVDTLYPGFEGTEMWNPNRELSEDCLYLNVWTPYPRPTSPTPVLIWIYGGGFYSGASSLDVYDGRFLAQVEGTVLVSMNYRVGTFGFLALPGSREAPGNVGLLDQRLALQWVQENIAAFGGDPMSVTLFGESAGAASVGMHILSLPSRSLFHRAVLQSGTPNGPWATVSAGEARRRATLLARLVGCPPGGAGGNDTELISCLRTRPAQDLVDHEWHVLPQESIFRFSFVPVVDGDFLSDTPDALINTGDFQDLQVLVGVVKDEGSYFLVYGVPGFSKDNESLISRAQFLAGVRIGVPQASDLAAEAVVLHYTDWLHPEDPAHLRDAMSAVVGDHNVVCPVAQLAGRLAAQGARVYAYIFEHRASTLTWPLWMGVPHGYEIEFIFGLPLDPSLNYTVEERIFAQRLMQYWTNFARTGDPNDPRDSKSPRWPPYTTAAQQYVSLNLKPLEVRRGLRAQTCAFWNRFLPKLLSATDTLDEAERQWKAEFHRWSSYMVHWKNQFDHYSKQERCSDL
Sequence of sheep Cyclooxygenase-1 (Cox1), PTGS1 (gene 443551) (P05979 whole entry, looked up): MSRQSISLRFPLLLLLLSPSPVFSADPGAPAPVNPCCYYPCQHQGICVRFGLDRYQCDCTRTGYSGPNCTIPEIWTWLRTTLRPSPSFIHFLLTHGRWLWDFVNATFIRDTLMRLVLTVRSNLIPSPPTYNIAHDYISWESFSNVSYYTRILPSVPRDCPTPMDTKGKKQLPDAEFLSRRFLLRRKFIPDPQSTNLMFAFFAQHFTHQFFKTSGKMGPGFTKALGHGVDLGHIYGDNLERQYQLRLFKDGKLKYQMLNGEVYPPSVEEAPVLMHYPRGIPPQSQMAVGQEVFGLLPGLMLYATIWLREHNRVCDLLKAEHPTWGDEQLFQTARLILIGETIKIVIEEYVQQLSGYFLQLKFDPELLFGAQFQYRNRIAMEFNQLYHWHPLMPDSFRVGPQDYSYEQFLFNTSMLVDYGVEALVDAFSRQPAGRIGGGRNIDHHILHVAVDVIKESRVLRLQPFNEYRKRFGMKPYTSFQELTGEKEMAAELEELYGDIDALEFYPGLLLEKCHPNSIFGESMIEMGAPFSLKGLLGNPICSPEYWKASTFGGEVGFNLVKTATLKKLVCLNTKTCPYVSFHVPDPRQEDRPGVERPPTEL

The target in one experiment is human Vascular Endothelial Growth Factor Receptor 2 (VEGFR2), KDR (gene 3791) (UniProt P35968). Briefly: NVS_ENZ_hVEGFR2: NovaScreen (NVS) Enzymatic Assay for human Vascular Endothelial Growth Factor Receptor 2 (VEGFR2) (AID 2283230). Put shortly: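 Cell-free recombinant VEGFR2 kinase, fluorescent substrate with electrophoretic mobility-shift separation; read 1 h after dosing. Screened at 25 uM in duplicate, hits to concentration-response up to 50 uM; loss-of-signal versus DMSO.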
Sequence of human Vascular Endothelial Growth Factor Receptor 2 (VEGFR2), KDR (gene 3791) (P35968 whole entry, looked up): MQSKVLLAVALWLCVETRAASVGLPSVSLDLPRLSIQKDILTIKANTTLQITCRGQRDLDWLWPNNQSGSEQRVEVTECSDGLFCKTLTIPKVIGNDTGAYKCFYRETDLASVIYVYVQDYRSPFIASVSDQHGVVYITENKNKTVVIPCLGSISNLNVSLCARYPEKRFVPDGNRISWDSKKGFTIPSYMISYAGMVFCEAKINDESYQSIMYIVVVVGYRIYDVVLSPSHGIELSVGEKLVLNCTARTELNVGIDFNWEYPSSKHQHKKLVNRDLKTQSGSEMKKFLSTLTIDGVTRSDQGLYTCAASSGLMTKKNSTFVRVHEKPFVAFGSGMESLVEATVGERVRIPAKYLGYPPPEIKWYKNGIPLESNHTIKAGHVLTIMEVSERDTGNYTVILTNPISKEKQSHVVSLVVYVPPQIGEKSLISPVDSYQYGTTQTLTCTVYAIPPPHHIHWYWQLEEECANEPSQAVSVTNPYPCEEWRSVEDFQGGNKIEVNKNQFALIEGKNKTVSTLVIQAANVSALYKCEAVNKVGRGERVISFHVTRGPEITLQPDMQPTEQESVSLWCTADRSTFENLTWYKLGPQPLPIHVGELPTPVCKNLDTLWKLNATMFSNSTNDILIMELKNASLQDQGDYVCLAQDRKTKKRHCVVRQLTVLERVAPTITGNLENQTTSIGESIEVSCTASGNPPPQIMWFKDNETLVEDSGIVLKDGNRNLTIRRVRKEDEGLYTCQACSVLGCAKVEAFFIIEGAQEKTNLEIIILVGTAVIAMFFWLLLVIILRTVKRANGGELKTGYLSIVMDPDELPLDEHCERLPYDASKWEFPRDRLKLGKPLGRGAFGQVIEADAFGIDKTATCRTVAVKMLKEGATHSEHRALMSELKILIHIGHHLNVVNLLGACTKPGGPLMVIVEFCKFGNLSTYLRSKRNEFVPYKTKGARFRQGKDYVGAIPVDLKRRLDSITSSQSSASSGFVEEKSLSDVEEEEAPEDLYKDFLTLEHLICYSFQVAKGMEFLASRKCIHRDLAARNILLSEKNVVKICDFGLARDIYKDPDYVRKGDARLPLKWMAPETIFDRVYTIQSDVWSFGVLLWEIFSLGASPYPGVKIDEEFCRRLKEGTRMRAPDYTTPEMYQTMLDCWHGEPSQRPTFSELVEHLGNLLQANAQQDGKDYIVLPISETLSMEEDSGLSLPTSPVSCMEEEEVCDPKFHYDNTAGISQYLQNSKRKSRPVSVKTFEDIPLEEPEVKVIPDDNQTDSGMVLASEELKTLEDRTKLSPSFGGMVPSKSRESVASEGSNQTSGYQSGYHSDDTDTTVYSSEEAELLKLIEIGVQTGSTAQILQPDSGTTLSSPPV
Take `O=C(N[C@H]1CN2CCC1CC2)c1ccc2c(c1)OCCO2`: the outcome was inactive.

As for `Oc1cc(Cl)c(Cl)cc1Cl`, the compound was called inactive.

Consider `CCCCCCCCCCCCc1cccc(S(=O)(=O)O)c1`, for which the AC50 is 9.17 µM (active).

In the case of `CC(C)O.CC(C)O.OCCN(CCO)CCO.OCCN(CCO)CCO.[Ti]`, the AC50 was 6.5 µM (active).

In the case of `OCCN(CCO)CCO`, the call was inactive.

With `N#Cc1cccnc1`, the compound was called inactive.

As to `O=C(CBr)c1ccc(O)cc1`, the call was inactive.

The next experiment concerns the target rat Acetylcholinesterase (AChE), Ache (gene 83817) (UniProt P37136). As to the kind of experiment: NVS_ENZ_rAChE: NovaScreen (NVS) Enzymatic Assay for rat Acetylcholinesterase (AChE) (AID 2283233). Put shortly: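 Rat brain membrane acetylcholinesterase activity measured colorimetrically 0.33 h after compound addition, loss of signal relative to DMSO. Primary screen in duplicate at 25 uM; actives re-run as concentration-response with 50 uM top concentration.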
Consider `CCOC(=O)C(SP(=S)(OC)OC)c1ccccc1` (stereo not given), for which the AC50 was 10.2 µM (active).

In the case of `CCOC(=O)CCN(SN(C)C(=O)Oc1cccc2c1OC(C)(C)C2)C(C)C`, the AC50 is 1.33 µM (active).

Regarding `CCOP(=O)(OCC)OC(=CCl)c1ccc(Cl)cc1Cl`, the AC50 was 6.51 µM (active).

The next experiment addresses sheep Cyclooxygenase-1 (Cox1), PTGS1 (gene 443551) (UniProt P05979). As to the kind of experiment: NVS_ENZ_oCOX1: NovaScreen (NVS) Enzymatic Assay for sheep Cyclooxygenase-1 (Cox1) (AID 2283239).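 Also: actives reduce cyclooxygenase activity so potencies are for inhibitors.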 Put shortly:
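Absorbance read-out of cyclooxygenase activity in a cell-free preparation from sheep seminal vesicles, taken 0.66 hour after dosing. Initial testing was in duplicate at 25 uM, and confirmatory testing was run in concentration series.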
Regarding `C=CC(=O)NC(C)(C)CC(C)=O`, the AC50 was 21.4 µM (active).

For the compound `O=c1oc2ccccc2c(O)c1C(CC(O)c1ccc(-c2ccc(Br)cc2)cc1)c1ccccc1` (stereo not given), the AC50 is 1.31 µM (active).

Consider `Nc1ncn[nH]1`, for which the result was inactive.

For `O=C1c2ccccc2C(=O)C1C(=O)C(c1ccccc1)c1ccc(Cl)cc1` (stereo not given), the outcome was inactive.

As to `COc1ccc(N)cc1`, the AC50 is 26 µM (active).

Take `O=[N+]([O-])c1cccc2ccccc12`: the call was inactive.

Take `CC(C=O)Cc1ccc2c(c1)OCO2` (stereo not given): the AC50 was 25 µM (active).

For the compound `O=C(O)COc1cc(Cl)c(Cl)cc1Cl`, the result was inactive.

Regarding `COc1ccccc1N`, the AC50 was 0.146 µM (active).

On to `CN(C)CCN(C)C`, for which the outcome was inactive.

With `CCCCCCCCCCCCc1cccc(S(=O)(=O)O)c1`, the AC50 is 5.06 µM (active).

Consider `N#CCCC(Br)(C#N)CBr` (stereo not given), for which the AC50 was 4.04 µM (active).

Take `c1ccc2sc(SNC3CCCCC3)nc2c1`: the compound was classed as inactive.

Turning to `[Cl][Sn]([c]1ccccc1)([c]1ccccc1)[c]1ccccc1`, the result was inactive.

Take `CC(C)(C)c1ccccc1O`: the compound was called inactive.

For the origin of these results see PubChem BioAssay (EPA / NIEHS).
